This is an account of results in PubChem BioAssay AID2732 (Emory University Molecular Libraries Screening Center, 2010).

The campaign covered roughly 220,000 compounds. About 8,200 (3.7%) were called active. Shown is part of a subset that was picked to be rich in actives. A number with no mark means an inactive call.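 Rule for the calls: active = compounds that reduced the stress-induced luciferase reporter signal by more than about 70% of percent inhibition (limit read from the data); inactive = the rest.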

This experiment can be described thus: blockers of ER-stress CHOP reporter expression – cell-based, unfolded protein response, luciferase reporter, primary screen (AID 2732).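 Note: 0% = tunicamycin plus vehicle and 100% = wells without tunicamycin.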 The settings on record: CHO-K1 CHOP-promoter luciferase, tunicamycin-induced, 15-18 h; at 10 µM; stronger effect = higher value. On the technique in general: In a reporter assay the amount or activity of a reporter protein is the signal.
Broadly, the inhibition is the drop in the measured response relative to a control, in per cent. As to `Cc1cccc(OCc2nnc(SCc3nc4cc(C(F)(F)F)ccc4c(=O)[nH]3)o2)c1`, the inhibition was 104% (active).

With `CC1=CC2=NC(=O)/C(=C/c3coc4ccccc4c3=O)C(=N)N2O1`, the inhibition was 10%. Then `Nc1nc(NC(=O)/C=C/c2ccc(F)cc2)nn1-c1ccccc1`, with 18.8%; and `CCN(CC)CCCN=C(N)N`, with 3.64%; and `O=C(Nc1cccc([N+](=O)[O-])c1)Nc1ccc(Cl)cn1`, with 2.82%. Then `CCOc1[nH]n(-c2ccc(Cl)cc2)c(=O)c1C=Nc1ccc(O)cc1`, with 73.4% (active).

Take `C=CCNc1ncnc2ccc(Br)cc12`: the inhibition was 27.4%. Next, `Cc1ccc2cc(/C=N/NC(=O)[C@@H]3CCCN3)c(Cl)nc2c1`: 13.2%; `CCOC(=O)C1=C(CSc2nccn2C)NC(=O)NC1c1ccc(OC)cc1` (stereo unspecified): 34.2%. Then `Cc1nnc(SC(C(=O)c2ccccc2)c2ccccc2)[nH]c1=O` (stereo unspecified), with -8.07%. As for `Cc1ccc(NC(=O)COC(=O)CCc2nc3ccccc3n2-c2ccccc2)c(C)c1`, the inhibition was 2.62%. Next, `CC(=O)Nc1ccc(/C=N/Nc2ccc(C(=O)c3c(C)cc4ccccn34)cc2[N+](=O)[O-])cc1`: 17.2%.

Regarding `N#Cc1ccc(C(=O)Nc2nc(-c3cccs3)c(C(=O)C(F)(F)F)s2)cc1`, the inhibition is 74.7% (active). Next, `CCC(C(=O)OCC(=O)Nc1ccccc1-c1ccccc1)c1ccccc1` (stereo unspecified): 6.12%; `C/C=N/N(c1ccccc1)c1ccccc1`: 12.3%. Next, `CC1=C/C(=N\S(=O)(=O)c2ccccc2)C(C(C)C)=CC1=O`: 49.7%; `CCN(CC)S(=O)(=O)c1ccc2nc(CSc3nnnn3-c3ccc(O)cc3)[nH]c2c1`: 29.3%; `NC(=O)Cc1ccc2c(c1)[nH]c1ccccc12`: -13.9%.

With `CCC(=O)c1ccc(OCC(O)CN2CC(C)OC(C)C2)cc1` (stereo unspecified), the inhibition is -8.55%.

Regarding `O=c1ccn(Cc2ccccc2Cl)cc1`, the inhibition was 68.6%.

For `O=C(CCCl)Nc1ccc(S(=O)(=O)NCc2ccco2)cc1`, the inhibition was -12.6%. With `Cc1ccc(S/C(=N\S(=O)(=O)c2ccc(Cl)cc2)c2ccccc2)cc1`, the inhibition was 85.7% (active).

Consider `Cc1ccccc1NC(=O)CN1C(=O)N/C(=C\c2cccn2-c2cccc(C(=O)O)c2)C1=O`, for which the inhibition is 1.36%.

Regarding `COc1ccc(NS(=O)(=O)c2ccc(NC(=O)C(C)(C(F)(F)F)C(F)(F)F)cc2)nn1`, the inhibition was -4.95%.

For the compound `O=C(NCC1CCCO1)c1ccccc1-c1nc(-c2ccccc2Cl)no1` (stereo unspecified), the inhibition was -0.61%. Next, `COc1ccc2c(c1)c1ncn(Cc3ccccn3)c(=O)c1n2C`: 18.8%.

Take `FC(F)(F)c1nc2ccccc2nc1N/N=C/c1ccc(Cl)cc1`: the inhibition was 70.3% (active).

Take `CCC(C)(C)c1ccc(Oc2ccc(NC(=O)COC(=O)C3=COCCO3)cc2)cc1`: the inhibition was 80.4% (active). With `Cc1cc(-c2n[nH]c(=S)n2/N=C/c2ccco2)n[nH]1`, the inhibition was -10.9%.

For `CCOC(=O)c1[nH]cnc1C(=O)Nc1ccccc1C`, the inhibition was -6.79%. Turning to `COc1ccc(NS(=O)(=O)c2ccc(N3CCOCC3)c(NC(=O)c3ccccc3Br)c2)cc1`, the inhibition was -3.53%. Then `O=C(CCn1c(=O)[nH]c2ccccc2c1=O)NCCCN1CCN(c2cccc(Cl)c2)CC1`, with -9.62%. Next, `Cc1nc2c(ncn2-c2ccccc2)c(=O)n1NC(=O)CN1CCCC1`: 9.81%; `Cc1ccc(-c2cn3cc(C)ccc3n2)cc1`: 95.9% (active); `O=C(N/N=C/c1c(Cl)[nH]c2ccccc12)c1sc2ccccc2c1Cl`: 44.3%. On to `CC(C)(C)c1cc(C(=O)NN)n(Cc2ccc(Cl)cc2Cl)n1`, for which the inhibition is -7.9%.

For the compound `CCCCC(CC)CNC(=O)CCCCn1c(=O)[nH]c2ccsc2c1=O` (stereo unspecified), the inhibition was 10.3%. Then `CCC(C)(C)NC(=O)C(c1ccc(O)cc1)N(C(=O)Cn1nnc2ccccc21)c1ccc(NC(C)=O)cc1` (stereo unspecified), with 4.95%; and `CC(C)=CCC/C(C)=C/C(=O)O`, with -11.9%. In the case of `O=C(/C=C/c1ccc(Cl)cc1)N1CCN(c2ccccc2[N+](=O)[O-])CC1`, the inhibition was 32.3%.

`Cc1cccc2c1-c1sc(C(=O)NCCCN3CCc4ccccc4C3)cc1CO2`: the inhibition is 35.6%.

As to `CCOC(=O)CN(C(=O)COc1nc(-c2ccccc2)cc(C)c1C#N)c1ccc(F)cc1`, the inhibition is 5.71%. Next, `CCC(C(=O)OCC(=O)Nc1ccc(C(=O)Nc2ccc(OC)cc2)cc1)c1ccccc1` (stereo unspecified): 89.3% (active); `CCOC(=O)c1c(C2CC2)csc1NC(=O)CSCc1c(C)noc1C`: 50.5%. Then `CCN(CCNC(=O)C1=C(C)C(=O)OC12CCC(C)CC2)c1ccccc1` (stereo unspecified), with 23.7%; and `CC(=O)NC(C)c1nc2ccccc2n1Cc1ccccc1F` (stereo unspecified), with -2.56%. Next, `CCC(C)(C)c1ccc(OCC(=O)N(C)C)c(C(C)(C)CC)c1`: 85.7% (active); `COC(=O)CSc1nccc(-c2cccs2)n1`: -10.9%. For `CN1CCc2ccccc2C1Cc1ccccc1NC(=O)c1sc2ccccc2c1Cl` (stereo unspecified), the inhibition is 24.9%. Then `COc1ccc(C2c3ccc(O)cc3Oc3ncn(CCCO)c(=N)c32)cc1OC` (stereo unspecified), with 11.6%; and `O=[N+]([O-])c1ccc2nc(-c3ccccn3)[nH]c2c1`, with -8.07%; and `COc1ccc(/C=C/C(=O)Nc2cccnc2)cc1OC`, with 2.86%. Next, `Cc1cc(=O)[nH]c(SCC(=O)Nc2ccc(Br)cc2)n1`: 28.6%; `CC(=O)NNC(=O)c1csc(Cc2c(Cl)sc3ccc(Cl)cc23)n1`: 32.1%; `COc1ccccc1NC(=O)CSc1nc2sc(C)c(C)c2c(=O)n1Cc1ccco1`: -22.1%. Consider `O=C(Cc1cccc2ccccc12)NNC(=O)Nc1ccc(Cl)cc1`, for which the inhibition is 13.2%. Then `O=S(=O)(Nc1n[nH]c(C(F)(F)F)n1)c1ccccc1`, with 11.6%; and `CCCCN1Cc2c(nc3cc(-c4ccccc4)[nH]n3c2=O)C1=O`, with -7.2%; and `COc1ccc(-c2nc(-c3ccccc3)no2)c(OC)c1`, with 81.4% (active). Next, `COC(=O)c1sccc1NC(=S)Nc1ccc(C)cc1`: 10.2%. Consider `S=C(NCCc1ccccc1)NCc1ccccc1Cl`, for which the inhibition was 76.7% (active).
